About 7,900 targets were measured; listed, in parts, are those with a hit and a random draw of the rest. About 0.6% of all pairs of compound and target were hits.
The targets below were run with C1CCN(C1)C(=O)NC2=CC=CC(=C2)NC3=NC=C(C(=N3)NCCC4=CN=CN4)Br (assay: log2 fold change, soluble protein after heating vs DMSO (PISA); higher = thermal stabilisation; K562 cells, 10 uM, 30 min; active = over 0.2 and 3.5 SD of the protein, either way, in both replicates (recomputed)).
Procedure, shortened: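 Values are thermal stability changes relative to control samples and are taken from duplicates. They are stated as log2 fold changes. Before quantification by TMTpro 16plex LC-MS/MS with equalised channel sums, K562 cells at 2×10^6 cells/mL were treated with 10 μM compound for 30 min, heated in aliquots for 3 min across 48°C-58°C, pooled, extracted in PBS with 0.5% NP-40 at 4°C, and centrifuged at 21,000xg for 90 min to give the soluble supernatant.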

UniProt P06280, sequence (P06280 whole entry, looked up): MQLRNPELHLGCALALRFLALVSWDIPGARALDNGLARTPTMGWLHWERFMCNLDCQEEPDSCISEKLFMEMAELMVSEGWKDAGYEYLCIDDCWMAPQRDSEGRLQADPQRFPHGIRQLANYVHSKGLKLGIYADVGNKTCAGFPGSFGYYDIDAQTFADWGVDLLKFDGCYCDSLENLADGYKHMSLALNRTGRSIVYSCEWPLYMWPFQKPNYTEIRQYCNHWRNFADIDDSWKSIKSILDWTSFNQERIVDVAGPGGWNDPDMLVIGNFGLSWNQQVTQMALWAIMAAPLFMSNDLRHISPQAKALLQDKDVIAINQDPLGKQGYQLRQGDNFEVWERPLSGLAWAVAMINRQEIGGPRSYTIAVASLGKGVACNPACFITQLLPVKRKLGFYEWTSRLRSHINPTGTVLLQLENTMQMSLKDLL
UniProt Q92769, sequence (Q92769 whole entry, looked up): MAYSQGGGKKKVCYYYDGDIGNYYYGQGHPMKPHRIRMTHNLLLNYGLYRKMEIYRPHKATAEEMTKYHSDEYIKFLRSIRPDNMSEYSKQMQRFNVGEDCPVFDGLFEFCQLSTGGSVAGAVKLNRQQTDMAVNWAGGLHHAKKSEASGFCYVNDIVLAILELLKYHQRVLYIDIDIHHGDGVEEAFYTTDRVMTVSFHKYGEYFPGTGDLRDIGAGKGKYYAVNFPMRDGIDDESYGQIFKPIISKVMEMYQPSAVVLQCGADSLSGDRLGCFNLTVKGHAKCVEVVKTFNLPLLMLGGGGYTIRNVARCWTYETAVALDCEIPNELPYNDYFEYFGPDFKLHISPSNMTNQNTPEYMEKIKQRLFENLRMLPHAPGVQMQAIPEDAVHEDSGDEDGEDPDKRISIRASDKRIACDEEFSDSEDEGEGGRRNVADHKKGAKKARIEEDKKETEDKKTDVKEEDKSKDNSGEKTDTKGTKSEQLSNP
UniProt P06865, sequence (P06865 whole entry, looked up): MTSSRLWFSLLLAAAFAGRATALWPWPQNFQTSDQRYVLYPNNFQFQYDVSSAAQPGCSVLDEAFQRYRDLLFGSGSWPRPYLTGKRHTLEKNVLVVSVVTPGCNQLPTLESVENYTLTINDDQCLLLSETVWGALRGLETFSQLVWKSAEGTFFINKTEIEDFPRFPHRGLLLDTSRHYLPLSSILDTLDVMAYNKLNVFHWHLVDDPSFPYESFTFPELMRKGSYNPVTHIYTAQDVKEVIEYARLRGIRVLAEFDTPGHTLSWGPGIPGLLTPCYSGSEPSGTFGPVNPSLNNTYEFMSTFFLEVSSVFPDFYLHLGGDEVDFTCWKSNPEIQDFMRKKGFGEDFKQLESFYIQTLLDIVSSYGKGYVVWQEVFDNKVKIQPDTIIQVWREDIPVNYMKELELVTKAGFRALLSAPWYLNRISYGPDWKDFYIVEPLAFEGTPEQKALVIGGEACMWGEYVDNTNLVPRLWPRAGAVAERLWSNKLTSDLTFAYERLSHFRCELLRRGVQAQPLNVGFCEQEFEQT
UniProt Q86VS8, sequence (Q86VS8 whole entry, looked up): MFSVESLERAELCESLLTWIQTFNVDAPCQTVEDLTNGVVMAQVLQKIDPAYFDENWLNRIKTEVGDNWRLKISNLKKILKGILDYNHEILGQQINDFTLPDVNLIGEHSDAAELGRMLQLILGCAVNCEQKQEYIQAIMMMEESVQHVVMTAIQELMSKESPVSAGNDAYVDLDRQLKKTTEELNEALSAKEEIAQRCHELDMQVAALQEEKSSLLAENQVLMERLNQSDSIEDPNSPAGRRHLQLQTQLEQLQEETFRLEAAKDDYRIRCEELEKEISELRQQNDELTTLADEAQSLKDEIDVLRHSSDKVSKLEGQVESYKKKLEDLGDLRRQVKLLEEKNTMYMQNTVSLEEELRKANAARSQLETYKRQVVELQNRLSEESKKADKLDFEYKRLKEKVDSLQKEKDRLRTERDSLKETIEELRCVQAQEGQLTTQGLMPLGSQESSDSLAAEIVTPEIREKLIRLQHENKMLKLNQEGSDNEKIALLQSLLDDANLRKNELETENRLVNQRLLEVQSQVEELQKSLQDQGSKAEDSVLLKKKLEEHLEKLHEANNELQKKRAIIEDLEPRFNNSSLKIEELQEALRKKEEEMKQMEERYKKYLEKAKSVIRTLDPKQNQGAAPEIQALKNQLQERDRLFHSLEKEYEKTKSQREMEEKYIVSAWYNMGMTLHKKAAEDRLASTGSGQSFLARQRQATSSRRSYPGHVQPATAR
UniProt P48507, sequence (P48507 whole entry, looked up): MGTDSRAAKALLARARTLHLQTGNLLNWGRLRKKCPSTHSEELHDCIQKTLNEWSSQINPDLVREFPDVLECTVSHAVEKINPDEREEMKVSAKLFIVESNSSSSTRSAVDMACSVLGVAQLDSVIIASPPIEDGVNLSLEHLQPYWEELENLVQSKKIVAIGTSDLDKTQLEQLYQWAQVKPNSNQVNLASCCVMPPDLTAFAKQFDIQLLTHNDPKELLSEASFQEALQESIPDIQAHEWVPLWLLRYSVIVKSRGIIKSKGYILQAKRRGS
UniProt P49841, sequence (P49841 whole entry, looked up): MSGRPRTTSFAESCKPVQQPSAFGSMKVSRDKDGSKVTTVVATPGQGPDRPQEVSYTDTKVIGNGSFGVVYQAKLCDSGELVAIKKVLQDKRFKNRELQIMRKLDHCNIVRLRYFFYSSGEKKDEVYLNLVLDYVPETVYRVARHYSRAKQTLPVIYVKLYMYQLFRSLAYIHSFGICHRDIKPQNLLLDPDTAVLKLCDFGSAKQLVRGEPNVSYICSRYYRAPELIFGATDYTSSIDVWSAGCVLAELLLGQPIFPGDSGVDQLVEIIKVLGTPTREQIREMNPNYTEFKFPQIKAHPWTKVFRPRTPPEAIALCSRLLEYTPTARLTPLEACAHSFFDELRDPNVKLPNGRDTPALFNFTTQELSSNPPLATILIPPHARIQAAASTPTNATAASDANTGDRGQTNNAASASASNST
UniProt O15228, sequence (O15228 whole entry, looked up): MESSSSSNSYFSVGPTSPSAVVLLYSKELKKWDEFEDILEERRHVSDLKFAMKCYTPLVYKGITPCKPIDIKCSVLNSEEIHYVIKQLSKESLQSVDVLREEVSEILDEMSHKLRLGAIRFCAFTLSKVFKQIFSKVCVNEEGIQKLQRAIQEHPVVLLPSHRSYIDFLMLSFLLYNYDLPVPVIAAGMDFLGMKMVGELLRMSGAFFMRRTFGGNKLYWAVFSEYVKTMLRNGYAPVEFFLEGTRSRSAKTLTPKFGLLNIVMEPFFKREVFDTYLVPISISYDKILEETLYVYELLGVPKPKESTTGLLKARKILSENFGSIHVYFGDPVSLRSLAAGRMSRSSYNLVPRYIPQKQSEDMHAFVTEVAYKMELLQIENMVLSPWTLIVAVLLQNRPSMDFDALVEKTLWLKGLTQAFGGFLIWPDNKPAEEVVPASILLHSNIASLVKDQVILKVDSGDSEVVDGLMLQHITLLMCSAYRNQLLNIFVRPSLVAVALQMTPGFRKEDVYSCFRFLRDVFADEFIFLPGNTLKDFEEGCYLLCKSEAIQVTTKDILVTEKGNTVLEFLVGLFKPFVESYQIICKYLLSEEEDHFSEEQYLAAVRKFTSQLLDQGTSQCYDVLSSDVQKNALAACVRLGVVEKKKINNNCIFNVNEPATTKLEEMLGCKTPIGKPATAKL
UniProt P22830, sequence (P22830 whole entry, looked up): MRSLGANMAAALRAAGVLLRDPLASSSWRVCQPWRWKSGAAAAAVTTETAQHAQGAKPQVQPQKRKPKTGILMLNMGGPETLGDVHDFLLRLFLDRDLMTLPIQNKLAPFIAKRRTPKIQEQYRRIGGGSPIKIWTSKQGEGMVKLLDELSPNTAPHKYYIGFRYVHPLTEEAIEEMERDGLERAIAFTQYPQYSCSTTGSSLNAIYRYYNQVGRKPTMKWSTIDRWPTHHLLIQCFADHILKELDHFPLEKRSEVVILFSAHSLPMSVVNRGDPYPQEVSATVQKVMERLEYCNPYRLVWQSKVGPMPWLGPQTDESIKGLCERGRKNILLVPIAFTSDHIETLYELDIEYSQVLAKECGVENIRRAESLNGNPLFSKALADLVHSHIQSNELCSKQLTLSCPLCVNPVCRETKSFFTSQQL
UniProt P04035, sequence (P04035 whole entry, looked up): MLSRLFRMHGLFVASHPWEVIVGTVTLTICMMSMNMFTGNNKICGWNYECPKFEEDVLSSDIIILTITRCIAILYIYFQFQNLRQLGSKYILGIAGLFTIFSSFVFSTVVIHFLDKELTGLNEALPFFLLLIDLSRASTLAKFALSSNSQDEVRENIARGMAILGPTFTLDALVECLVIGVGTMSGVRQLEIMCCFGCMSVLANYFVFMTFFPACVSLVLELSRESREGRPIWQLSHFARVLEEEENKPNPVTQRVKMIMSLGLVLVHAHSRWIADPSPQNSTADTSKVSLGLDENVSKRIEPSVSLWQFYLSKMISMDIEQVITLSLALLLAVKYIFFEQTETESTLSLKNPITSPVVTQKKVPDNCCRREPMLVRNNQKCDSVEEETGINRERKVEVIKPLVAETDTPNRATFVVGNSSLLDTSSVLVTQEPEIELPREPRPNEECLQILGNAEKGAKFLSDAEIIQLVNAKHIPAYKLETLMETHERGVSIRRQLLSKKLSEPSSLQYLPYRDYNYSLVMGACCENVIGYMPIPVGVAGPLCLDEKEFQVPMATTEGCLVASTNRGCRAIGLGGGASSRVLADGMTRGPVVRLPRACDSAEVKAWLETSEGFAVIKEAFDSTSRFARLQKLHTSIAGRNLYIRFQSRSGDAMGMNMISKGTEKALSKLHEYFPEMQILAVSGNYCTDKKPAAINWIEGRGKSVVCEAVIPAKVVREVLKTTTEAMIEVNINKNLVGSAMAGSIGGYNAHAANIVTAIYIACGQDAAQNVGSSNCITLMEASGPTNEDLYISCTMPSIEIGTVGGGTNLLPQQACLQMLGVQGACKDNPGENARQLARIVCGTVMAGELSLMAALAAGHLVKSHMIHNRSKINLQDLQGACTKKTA
UniProt P05114, sequence (P05114 whole entry, looked up): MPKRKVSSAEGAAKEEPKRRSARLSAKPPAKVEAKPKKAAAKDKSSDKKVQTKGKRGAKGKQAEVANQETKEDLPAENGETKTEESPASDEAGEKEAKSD

log2 fold change, inactive:
GSK3B isoform 2 (UniProt P49841) 0.042
GDI1 (UniProt P31150) 0.015
HMGCR isoform 3 (UniProt P04035) -0.081
FBL (UniProt P22087) 0.054
HMG20A (UniProt Q9NP66) -0.013
HDAC2 (UniProt Q92769) -0.025
GCLM (UniProt P48507) -0.008
H1FX (UniProt Q92522) 0.076
HMGN1 (UniProt P05114) 0.029
GDPD1 (UniProt Q8N9F7) -0.037
IFT74 (UniProt Q96LB3) -0.076
GLCCI1 (UniProt Q86VQ1) -0.044
GSTP1 (UniProt P09211) 0.021
HNRNPF (UniProt P52597) -0.044
HSPA8 (UniProt E9PK54) -0.056
GNPAT (UniProt O15228) -0.003
GTF2E1 (UniProt P29083) -0.076
H2AFX (UniProt P16104) 0.231
FOXK1 (UniProt P85037) 0.394
GABARAPL1 isoform 2 (UniProt Q9H0R8) -0.02
HOOK3 (UniProt Q86VS8) -0.005
FECH isoform 2 (UniProt P22830) 0.172
HPCAL1 (UniProt P37235) 0.013
GOLPH3 (UniProt Q9H4A6) -0.101
HIST2H2BF isoform 2 (UniProt Q5QNW6) 0.191
HDAC7 isoform 5 (UniProt Q8WUI4) -0.056
HEXA (UniProt P06865) 0.01
HDAC6 (UniProt Q9UBN7) -0.043
IFRD2 isoform 2 (UniProt Q12894) 0.302
GSTT1 (UniProt P30711) 0.003
H2AZ1 (UniProt P0C0S5) 0.07
HSD17B12 (UniProt Q53GQ0) -0.028
GNAS (UniProt Q5JWF2) -0.011
GLA (UniProt P06280) 0.026
GLUL (UniProt P15104) -0.037
